Values joined by “and” are separate entries in the source; they are usually repeats but may differ in a detail not shown here. Equal values may be shown once. Records with an inconclusive call do not appear. Where a structure was tested more than once in an assay, its records may differ in their call. Active and inactive are the calls of the source. How the source made its calls: active means hit-call score of the fitted dose curve at least 0.9, where 1 is the maximum; inconclusive means response in the unintended direction; inactive means score below 0.9.
Experiments:
[1] = TOX21_p53_BLA_p2_viability: Viability Assessment in the Tox21 HCT-116 p53 Agonism Beta-lactamase Assay, Phase 2 (AID 2283591);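 further: compound exposure lasted 16 h at 37 °C; actives lower the ATP signal meaning cytotoxicity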
Procedure, shortened: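 HCT-116 p53-bla cells (4000/well) rested 5 h at 37C, then received compounds in DMSO (217-fold dilution) for 16 h at 37C, 5% CO2. After the CCF4 read, CellTiter-Glo was added; ATP luminescence was read after 30 min at room temperature.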

[2] = TOX21_p53_BLA_p3_viability: Viability Assessment in the Tox21 HCT-116 p53 Agonism Beta-lactamase Assay, Phase 3 (AID 2283593);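 further: cells exposed to compound for 16 h before reading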
Procedure, shortened: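 HCT-116 cells (4000/well) rested 5 h at 37C, then got DMSO compounds by pin tool (217-fold dilution) for 16 h at 37C, 5% CO2. After the bla read, CellTiter-Glo was added and luminescence read at 30 min, room temperature.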

[3] = target: Cellular tumor antigen p53 (Homo sapiens) (UniProt P04637); test: TOX21_p53_BLA_p3_ratio: Tox21 HCT-116 p53 Agonism Beta-lactamase Assay, Ratio, Phase 3 (AID 2283596)
Procedure, shortened: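 Cells were seeded at 4000/well, rested 5 h at 37C, then dosed with DMSO compound solutions (217-fold dilution) for 16 h. CCF4-AM substrate was loaded for 2 h at room temperature, and the 460/530 nm emission ratio was fitted for gain of signal versus DMSO.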

[4] = TOX21_p53_BLA_p4_viability: Viability Assessment in the Tox21 HCT-116 p53 Agonism Beta-lactamase Assay, Phase 4 (AID 2283597);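 further: hits lower the luminescence signal meaning cytotoxicity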
Procedure, shortened: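 In this multiplexed secondary endpoint, HCT116 cells (4000 per well, compound at 5 h, 16 h treatment) received CellTiter-Glo after the beta-lactamase read. Luminescence after 30 min RT reflects ATP, and falling signal marks cytotoxicity.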

[5] = target: Cellular tumor antigen p53 (Homo sapiens) (UniProt P04637); test: TOX21_p53_BLA_p5_ratio: Tox21 HCT-116 p53 Agonism Beta-lactamase Assay, Ratio, Phase 5 (AID 2283599)
Procedure, shortened: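 HCT-116 cells carrying a p53-inducible beta-lactamase reporter were seeded at 4000 cells/well and dosed after 5 h with compound in DMSO (217-fold dilution). After 16 h at 37C, CCF4-AM substrate was added for 2 h, and the 460/530 nm emission ratio was scored as gain-of-signal versus DMSO.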

[6] = TOX21_p53_BLA_p5_viability: Viability Assessment in the Tox21 HCT-116 p53 Agonism Beta-lactamase Assay, Phase 5 (AID 2283600)
Procedure, shortened: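 Here cell health was gauged by ATP levels in wells holding 4000 cells, each treated 16 h with DMSO-delivered compounds at 217-fold dilution; reduced luminescence marked toxicity.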

[7] = target: Cellular tumor antigen p53 (Homo sapiens) (UniProt P04637); test: TOX21_p53_BLA_p4_ratio: Tox21 HCT-116 p53 Agonism Beta-lactamase Assay, Ratio, Phase 4 (AID 2283601)
Procedure, shortened: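 HCT116 cells carrying an inducible beta-lactamase reporter were plated at 4000 cells/well, rested 5 h, then exposed to compounds in DMSO (217-fold dilution) for 16 h at 37C. CCF4-AM substrate was loaded 2 h at room temperature; 460/530 nm emission ratio scored gain-of-signal versus DMSO.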

[8] = ATG_XTT_Cytotoxicity: Cytotoxicity Assessment in the Attagene TRANS-FACTORIAL HepG2 Assay (AID 2283584);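 on AC50: XTT signal for cell number as viability in transfected HepG2 cells; cells exposed to compound for 24 h before reading; active means loss of viability signal versus DMSO baseline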
Procedure, shortened: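 24 h chemical exposure of reporter-transfected HepG2; XTT signal loss vs DMSO indicates cytotoxicity.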

[9] = target: Cellular tumor antigen p53 (Homo sapiens) (UniProt P04637); test: TOX21_p53_BLA_p2_ratio: Tox21 HCT-116 p53 Agonism Beta-lactamase Assay, Ratio, Phase 2 (AID 2283592)
Procedure, shortened: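 DMSO-normalized, positive-direction endpoint derived from the 460 nm/530 nm FRET ratio in HCT116 p53 beta-lactamase reporter cells exposed 16 h at 37C and loaded with CCF4-AM for 2 h.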

Measured: AC50

Chain of Cellular tumor antigen p53 (Homo sapiens) (P04637 whole entry, looked up): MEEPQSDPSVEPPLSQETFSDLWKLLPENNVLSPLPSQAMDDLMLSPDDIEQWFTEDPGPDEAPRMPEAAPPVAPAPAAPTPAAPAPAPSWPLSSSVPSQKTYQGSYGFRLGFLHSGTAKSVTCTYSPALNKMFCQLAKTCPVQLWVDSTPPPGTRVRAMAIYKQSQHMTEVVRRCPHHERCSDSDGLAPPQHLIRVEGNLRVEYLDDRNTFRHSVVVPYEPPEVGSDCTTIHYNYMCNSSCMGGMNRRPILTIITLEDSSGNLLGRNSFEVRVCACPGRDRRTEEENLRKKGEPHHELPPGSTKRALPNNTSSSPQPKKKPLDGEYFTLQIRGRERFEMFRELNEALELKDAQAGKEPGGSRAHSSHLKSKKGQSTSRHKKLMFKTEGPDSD

COCc1c(C(C)C)nc(C(C)C)c(/C=C/[C@@H](O)C[C@@H](O)CC(=O)O)c1-c1ccc(F)cc1
not listed: [8] | [9]
inactive: all other assays above

CCCCC/C=C\CCC=O
inactive: [2] | [3] | [4] | [5] | [7]

CC(C)C(=O)C(C)C
inactive: [8]

Nc1ccc2cc3ccccc3cc2c1
inactive: [8]

CC(=O)Nc1ccc2c(c1)Cc1cc(NC(C)=O)ccc1-2
not listed: [6] | [7]
inactive: all other assays above

C=C[C@](C)(O)CC[C@@H]1[C@@]2(C)CCCC(C)(C)[C@@H]2CC[C@@]1(C)O
active: [8] 119 µM | [1] 47.1 µM | [9] 86 µM | [2] 64.6 µM | [3] 85.2 µM | [4] 15.8 µM | [5] 87.1 µM | [6] 67.5 µM
inactive: [7]

CCCc1ccc(OC)cc1
inactive: [8]

CC(=O)OC1C2(C)CCC(C2)C1(C)C (stereo not given)
inactive: [8]

COCCCOCCCOC
inactive: [8]

CC(C)(C)c1ccc(N)cc1
inactive: [8]

CCCCCC(C)O (stereo not given)
inactive: [8]

CC(CC=O)CCCC(C)(C)O (stereo not given)
inactive: [8]

Cc1ccc(OC(=O)CC(C)C)cc1
inactive: [8]

C=C(C)CCO
inactive: [8]

CCN(CC)c1ccc(C(=O)c2ccccc2C(=O)O)c(O)c1
inactive: [8]

CCCCCCCC/C=C\CCCCCCCC(=O)OCCO
inactive: [8]

CCCCCCCCc1ccc(Nc2ccc(CCCCCCCC)cc2)cc1
inactive: [8]

CC(=O)CC(N)=O
inactive: [8]

CCCCCCCCCCc1ccccc1
inactive: [8]

COC(=O)c1ccccc1OC
inactive: [8]

S=C(NC1CCCCC1)NC1CCCCC1
inactive: [8]

C=CC(C)(CCC=C(C)C)OC(=O)CC(C)C (stereo not given)
inactive: [8]

Nc1ccc(N=Nc2ccccc2)c(N)n1
inactive: [8] | [1] | [9] | [2] | [4] | [5] | [6] | [7]
active: [9] 85.6 µM and 25.8 µM | [3] 87.8 µM and 85.8 µM and 43.2 µM | [5] 83.5 µM and 85.4 µM

CCCCCC/C=C/C=O
inactive: [8]

CC[C@H]1OC(=O)[C@H](C)[C@@H](O[C@H]2C[C@@](C)(OC)[C@@H](O)[C@H](C)O2)[C@H](C)[C@@H](O[C@@H]2O[C@H](C)C[C@H](N(C)C)[C@H]2O)[C@](C)(O)C[C@@H](C)C(=NOCOCCOC)[C@H](C)[C@@H](O)[C@]1(C)O
inactive: [8]

O=C(O)C(c1ccc(Cl)cc1)c1ccc(Cl)cc1
inactive: [8]

Cc1ccc(C2OC[C@@H]3OC(c4ccc(C)cc4)O[C@H]([C@H](O)CO)[C@@H]3O2)cc1 (stereo not given in full)
inactive: [8]

O=c1cc(-c2ccccc2)oc2ccccc12
inactive: [8]

CC(C)=CC1CC(C)CCO1 (stereo not given)
inactive: [8]

Cc1ccc2oc(=O)ccc2c1
inactive: [8]

CC1(C)[C@H]2CC[C@]1(C)C(=O)C2
inactive: [8]

Nc1ncn([C@@H]2O[C@H](CO)[C@@H](O)[C@H]2O)c(=O)n1
active: [9] 1.06 µM | [3] 13.4 µM | [4] 1.15 µM and 514 nM | [5] 3.88 µM and 6.69 µM | [7] 13.6 µM and 6.66 µM
inactive: [8] | [1] | [9] | [2] | [3] | [6]

CC(C)C1=CC2=CC[C@@H]3[C@](C)(CCC[C@@]3(C)C(=O)O)[C@H]2CC1
active: [1] 58.9 µM
not listed: [7]
inactive: all other assays above

C=C(C)C(=O)OCCOc1ccccc1
inactive: [8]

CCCC(C)CCC(C)=O (stereo not given)
inactive: [8]

COC=O
inactive: [8]

COc1ccc(NC(C)=O)cc1N
inactive: [8]

CCCCCCCCCCCCCCCC(=O)OCC
inactive: [8]

O=C(O)c1ccccc1Nc1cccc(C(F)(F)F)c1
active: [9] 19.9 µM | [4] 22.7 µM and 23 µM | [5] 46.1 µM | [7] 39.5 µM
inactive: [8] | [1] | [9] | [2] | [3] | [5] | [6] | [7]

CCCCCCCCCCCCCCCC[n+]1ccccc1
active: [8] 26.6 µM

C=CC(=O)NC(C)(C)CS(=O)(=O)O
not listed: [5]
inactive: all other assays above

O=C(O)CC(C(=O)O)C(CC(=O)O)C(=O)O (stereo not given)
inactive: all assays above

C=CC(C)(C)C
not listed: [4]
inactive: all other assays above

CCC(CO)CO
not listed: [6]
inactive: all other assays above

NC(=O)c1ccccc1O
not listed: [4]
inactive: all other assays above

CCCCCCCC/C=C\CCCCCCCC(=O)O
inactive: all assays above

CC(C)(c1cc(Br)c(OCCO)c(Br)c1)c1cc(Br)c(OCCO)c(Br)c1
active: [8] 23.3 µM | [1] 37.3 µM | [9] 10.8 µM | [2] 55 µM | [3] 19.9 µM | [4] 53.1 µM | [5] 40.1 µM | [6] 60.1 µM | [7] 50.1 µM

N=c1ccn2c(n1)O[C@H]1[C@H](O)[C@@H](CO)O[C@H]12
active: [9] 1 µM and 2.41 µM | [3] 2.17 µM and 3.17 µM | [5] 2.67 µM and 729 nM | [7] 1.27 µM and 1.19 µM
inactive: all other assays above
